# In the library only some 6.2% were active in any assay of this set; here they are far more common.
# KB-3-1 tox – KB-3-1 parental cell cytotoxicity | KB-3-1 viability, CellTiter-Glo ATP luminescence, 72 h | Potency, µM (top dose mostly 46.1 µM), actives largely listed as cytotoxic | hit rate 1.4% among 400,000; further: on the % scale 0 is the no-effect control and ±100 the full control effect; nearly all actives have a fitted effect of over 60% in size
#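 Multi-concentration cytotoxicity screen in KB-3-1 cells grown in DMEM lacking phenol red with 10% FBS. After 72 h at 37 °C with compound, ATP-dependent luminescence was recorded.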
# KB-V1 MDR tox – KB-V1 MDR subline cytotoxicity; KB-V1 MDR cells viability, CellTiter-Glo, 72 h; Potency, µM (highest dose often 46.1 µM), usual class: cytotoxic; hit rate 3.4% among 400,000; AID 1347076; further: on the % scale 0 is the no-effect control and ±100 the full control effect; nearly all actives have a fitted effect of over 60% in size
#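 In this primary screen, KB-V1 cells overexpressing P-gp are incubated with library compounds (lowest to highest concentration) for 72 h at 37 degrees C before a luminescent ATP viability read.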
# ATXN viability – cell viability loss in ATXN counter-screen; S2 cells (HEK-293 line with an ATXN2-luciferase reporter) viability, CellTiter-Fluor protease fluorescence, 24 h; Potency, µM (highest dose often 56.7 µM), most hits filed as cytotoxic; hit rate 0.49% among 400,000; AID 651635; further: nearly all actives have a fitted effect of over 40% in size
# HT1080-NT tox – kills 2HG-producing HT-1080-NT fibrosarcoma cells; HT-1080-NT fibrosarcoma viability, CellTiter-Glo ATP luminescence, 48 h; Potency, µM (titrated, usually from 46.1 µM), for inactives: at the top dose activity, negative = less viability, actives largely listed as cytotoxic; hit rate 1.6% among 360,000;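 further: NT is the 2HG producing partner of a matched IDH1 knockdown line; 0% = DMSO-treated cells and -100% = media-only wells without cells; nearly all actives have a fitted effect of over 55% in size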
#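 Viability of the 2HG-overproducing fibrosarcoma line after 48 hours of compound exposure at 37 degrees C was determined by luminescence with CellTiter-Glo, and concentration-effect curves were then fitted and categorized.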
# ATXN2 expr inh – ATXN2 expression inhibition. Potency, µM (titrated, usually from 57 µM), without a hit: at the highest dose activity change, negative = inhibition, most hits filed as inhibitors. AID 1745845. HEK-293 ATXN2-luciferase reporter, luminescence, 24 h. hit rate 0.72% among 360,000; further: on the % scale 0 is the no-effect control and ±100 the full control effect; nearly all actives have a fitted effect of over 55% in size
#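 qHTS (up to 57 uM final) was run with 24 h compound exposure of reporter cells at 37 °C. Each well was multiplexed: SteadyGlo luminescence measured ATXN2-luciferase expression after a fluorogenic Gly-Phe-AFC viability readout (25 uM final).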
# HT1080 IDH1KD tx – kills HT-1080 cells with IDH1 knockdown | HT-1080 IDH1 knockdown viability, ATP luminescence, 48 h | Potency, µM (highest dose often 46.1 µM), for inactives: at the highest dose activity, negative = toxicity, hits mostly cytotoxic | hit rate 2% among 360,000;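 further: 0% = DMSO wells and -100% = cell-free medium wells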
#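 CellTiter-Glo luminescence after 48 h compound exposure at 37 degrees C of IDH1-knockdown HT-1080 cells in 5% FBS RPMI. %Activity scaled between DMSO wells and cell-free media wells, with curves fitted and assigned curve classes.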
# Numbers without * were called inactive; i = inactive; ? = inconclusive; · = not tested or not shown; [ ] = dose if it differs, or a comment. The call rests on the fitted dose curve; in most records, active means well fitted curve in the direction sought with a large enough effect; inconclusive means small, poorly fitted or top-dose-only effect, or another doubt; inactive means no such curve, though single readings can be large; an effect the other way counts as inactive or inconclusive. Potency means the concentration at half of the fitted maximal effect.
SMILES,KB-3-1 tox,KB-V1 MDR tox,ATXN viability,HT1080-NT tox,ATXN2 expr inh,HT1080 IDH1KD tx
Cc1nc2c(oc3ccccc32)c(=O)o1,i,i,i,8.0%,70.2%,2.0%
Cc1noc(C)c1COc1ccc(C(=O)N2CCN(S(=O)(=O)c3ccc(Cl)cc3)CC2)cc1,i,i,i,-5.1%,1.5%,0.3%
Cc1ccc(/C=N/N=C/c2ccc(C)s2)s1,i,?,i,9.3%,81.7%,8.9%
CC(/C=N/NC(=O)c1cc(-c2ccccc2)nc2ccccc12)=C\c1ccco1,4.11µM*,7.31µM*,i,?,7.6%,?
Cc1ccc(S(=O)(=O)Oc2ccccc2/C=C2\SC(=O)NC2=O)cc1,i,i,i,20.6µM*,-7.2%,-26.0%
Cc1ccccc1-c1nc(NCC2CC2)nc2ccsc12,i,i,i,-1.4%,-4.6%,-11.7%
O=C(Nc1c(C(=O)Nc2ccc(F)cc2)oc2ccccc12)c1cc2ccccc2o1,i,i,i,·,9.8%,·
CSc1ccc(CNC(=O)C2CCC(=O)N(CC3CCCCC3)C2)cc1 (stereo not drawn),i,i,i,-13.4%,·,-6.1%
CCOc1ccc(CCNC(=O)c2cn(CC)c3ccc(S(=O)(=O)N4CCCCCC4)cc3c2=O)cc1OCC,i,i,i,·,4.0%,·
CC[n+]1c(C)cc2c(sc3ccccc32)c1C,2.59µM*,i,i,5.17µM*,-33.7%,?
Cc1ccc(-n2nc(C)c3c(C(=O)NCCc4ccccc4)cc(C)nc32)cc1,i,i,i,·,13.7%,·
O=C(Nc1ccc(Oc2ccccc2)cc1)C1CCCN(c2ncccn2)C1 (stereo not drawn),i,5.8µM*,i,-0.1%,-6.2%,4.3%
CN(C)C(=O)c1ccc(N=Nc2c(O)c3ccccc3[nH]c2=O)cc1,i,?,?,5.8µM*,-34.3%,6.51µM*
COc1ccc(OC)c(-c2c3cc(O)c(=O)cc-3oc3cc(O)c(O)cc23)c1,i,i,20µM*,?,?,?
CCCCCCc1nc2nc(Cl)c(Cl)nc2[nH]1,i,?,i,-0.7%,·,-1.0%
CCCCOc1ccc(C(=O)Nc2ccc3c(c2)CCCN3C(=O)c2cccs2)cc1,?,?,i,·,-7.2%,·
CCOC(=O)Nc1ccc2c(c1)N(C(=O)CCN(CC)CC)c1ccccc1S2=O (stereo not drawn),?,i,?,16.4µM*,14.0%,25.9µM*
CN1OC[C@@H]2CN(C(=O)CCc3ccccc3)[C@H](c3ccccc3Br)C[C@@H]21,i,i,?,27.9%,9.0%,17.4%
CN(C)CCCNC(=O)c1ccc(-c2nc(-c3ccc(Cl)cc3)cs2)cc1,?,?,20µM*,-25.9%,?,?
CCCCN(CC)CCNC(=O)CN1C(=O)COc2ccc(S(=O)(=O)N3CCOCC3)cc21,i,?,i,·,5.6%,·
Cc1ccc(NC(=O)c2cc3c(-c4ccccc4)nn(-c4ccccc4)c3s2)cc1,i,?,?,·,-11.4%,·
COc1cc(C(=O)Nc2ccc(-c3nnc(-c4ccco4)o3)cc2)cc(OC)c1OC,i,?,i,-0.9%,-3.0%,5.1%
O=C(/C=C/c1ccccc1)c1ccc2ccccc2c1,i,i,i,23.1µM*,62.0%,?
COC(=O)c1ccc(Cn2c(SCc3cccc(C)c3)nc3ccncc32)cc1,i,i,·,·,·,·
O=C(N/N=C/c1c[nH]c2ccccc12)c1cc(-c2ccccc2)n[nH]1,i,i,i,?,-18.0%[11.3 µM],?
SMILES,KB-3-1 tox,KB-V1 MDR tox,ATXN viability,HT1080-NT tox,ATXN2 expr inh,HT1080 IDH1KD tx
CN(C)CCNc1ccc2nnn3c4ccc(O)cc4c(=O)c1c23,7.31µM*,?,?,23.1µM*,?,20.6µM*
CCOc1ccc(-c2[nH]ncc2-c2ccc(OC)c(OC)c2)c(O)c1,?,3.66µM*,?,6.31µM*,-19.6%,2.24µM*
COC(=O)[C@@]1(Cc2ccc(F)cc2)[C@H]2c3cc(C(=O)N(C)C)n(Cc4ccccc4)c3C[C@H]2CN1C(=O)c1ccccc1,i,i,?,?,?,-9.3%
CCCCNC(=O)c1cc2c(=O)n(CC)c3ccccc3c2s1,i,i,i,23.8%,-12.5%,?
CC(C)CC(=O)[C@@H](O)Cc1ccc(O)cc1,i,?,?,19.4%,-6.5%,4.1%
NC(=O)c1ccccc1NC(=S)NC(=O)CCc1ccccc1,i,i,?,3.26µM*,-11.8%,3.26µM*
CN(Cc1ccccc1)S(=O)(=O)c1ccc(Cl)c(C(=O)N2CCC2)c1,i,16.4µM*,i,-2.9%,-6.9%,-1.5%
CCOC(=O)/C(C#N)=C\c1cn(C)c2ccccc12,i,i,?,-12.3%,-18.6%,-13.3%
Cc1ccc(Cl)cc1N1CCN(C(=O)c2c(C)oc3ncnc(N4CCCCC4)c23)CC1,i,i,?,·,28.2µM*,·
CC(C)(C)C(=O)Nc1ccccc1C(=O)OCc1cc(=O)n2ccsc2n1,i,?,i,·,-1.4%,·
Cc1ccc(NC(=O)CSc2ccccc2NC(=O)c2cccc(Cl)c2)cc1Cl,i,?,i,2.6%,1.6%,11.6%
Fc1ccc(CCNc2ncnc3[nH]ncc23)cc1,11.6µM*,4.11µM*,i,0.8%,21.7%,-10.2%
COc1cc(OC)c2c(C)cc(=O)oc2c1,?,i,i,0.0%,6.1%,-0.2%[9.24 µM]
CCC(c1ccc(O)c(O)c1)C(CC)c1ccc(O)c(O)c1 (stereo not drawn),i,i,·,23.1µM*,?,20.6µM*
Cc1cccc(C)c1NC(=O)N1CCC(c2nc3ccccc3o2)CC1,i,20.6µM*,i,11.5%,-10.9%,-13.7%
CN(C(=O)c1cccc(Nc2ccc(-c3ccc4c(c3)OCCO4)nn2)c1)C1CCCCC1,?,?,?,?,?,14.6µM*
CCCn1c(N)c(C(=O)CSc2nnc(Cc3ccccc3)o2)c(=O)n(C)c1=O,i,10.3µM*,?,-16.8%,-34.1%,?
CCN(CC)CCn1c(=S)[nH]c2ccc(Cl)cc2c1=O,i,i,i,?,?,?
N=c1n(CCN2CCCCC2)c2ccccc2n1CC(=O)c1ccc(Cl)c(Cl)c1,?,?,i,20.6µM*,?,20.6µM*
